A selection: hits, their analogues and other compounds. The true share with any hit is near 2.6%.
Cruzain Triton = blocks cruzain activity in presence of Triton detergent | P25779 | purified cruzain, Z-FR-AMC fluorescence, 0.01% Triton | Potency, µM, inactives show max response, negative = inhibition, hits mostly inhibitors | hit rate 0.43% among 200,000 | AID 1478;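 note: plate controls were neutral wells for no effect and buffer without enzyme for full effect; nearly all actives have a fitted effect of over 40% in size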
Target sequence (P25779 123-467 limits assumed): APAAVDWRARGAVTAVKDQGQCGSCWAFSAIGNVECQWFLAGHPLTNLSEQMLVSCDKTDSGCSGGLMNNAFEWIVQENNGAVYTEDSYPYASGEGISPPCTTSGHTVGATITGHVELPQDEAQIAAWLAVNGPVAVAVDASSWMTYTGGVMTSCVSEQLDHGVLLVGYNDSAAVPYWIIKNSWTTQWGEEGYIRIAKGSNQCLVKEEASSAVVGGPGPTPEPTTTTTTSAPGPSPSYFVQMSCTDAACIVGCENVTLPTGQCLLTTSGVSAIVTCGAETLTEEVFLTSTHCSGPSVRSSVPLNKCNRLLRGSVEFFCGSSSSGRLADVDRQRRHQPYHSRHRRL
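Sodium acetate buffer (100 mM, pH 5.5) containing 5 mM DTT and 0.01% Triton X-100 hosted 1.5 nM cruzain and test compound for 15 min at room temperature. Cleavage of 2 uM Z-FR-AMC was then tracked by fluorescence.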
Cruzain noTriton = inhibitors of Trypanosoma cruzi cruzain without detergent; P25779; purified cruzain, Z-FR-AMC fluorescence, no detergent; Potency, µM, inactives show max response, negative = inhibition, usual class: inhibitors; hit rate 2.3% among 200,000; AID 1476;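 note: plate controls were enzyme without inhibitor for no effect and buffer without enzyme for full effect; nearly all actives have a fitted effect of over 40% in size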
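Purified cruzain at 1.5 nM, pre-incubated 15 min with compound at room temperature in 100 mM sodium acetate pH 5.5, 5 mM DTT, 0.00005% Triton X-100. Reaction started with 2 uM Z-FR-AMC; AMC fluorescence increase over 60 s gives rate.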
An asterisk follows results filed as active; ? = inconclusive. Calls come from the whole dose curve; as a rule, active = well fitted curve in the direction sought with a large enough effect; inconclusive = small, poorly fitted or top-dose-only effect, or another doubt; inactive = no such curve, though single readings can be large; an effect the other way counts as inactive or inconclusive. Potency is the fitted concentration of half-maximal effect.

SMILES	Cruzain Triton	Cruzain noTriton
O=C(/C=C/c1cccc([N+](=O)[O-])c1)NC(=S)Nc1cccc(NC(=O)c2ccccc2Cl)c1	-6%	6.3µM*
CCSc1nnc(NC(=O)c2ccc3c(c2)OCO3)s1	-1%	25µM*
C=CCn1c(=NC(=O)c2ccc(S(=O)(=O)N3CCc4ccccc4C3)cc2)sc2cc(S(N)(=O)=O)ccc21	-4%	-9%
Cc1c(Cc2ccccc2)c(=O)oc2c(CN(C)C)c(O)c(Cl)cc12	20µM*	?
COc1ccccc1-c1nnc(SCC(=O)c2ccc(Cl)cc2)n1-c1ccccc1	-4%	25µM*
CCCCn1c(/C=N/Nc2nc3ccccc3[nH]2)nc2ccccc21	-11%	?
COc1cccc(NC(=O)Cn2c(=O)n(-c3ccc(C)cc3)c(=O)c3ccccc32)c1	-5%	-12%
CCn1c(=O)c2cc(C(=O)NCCCN3CCN(c4ccc(F)cc4)CC3)sc2c2ccccc21	0%	-3%
COC(=O)CN1C(=O)CSc2ccc(S(=O)(=O)N3CCOCC3)cc21	-2%	12%
CCCc1c(C)c2cccc(C)c2[nH]c1=O	3%	-11%
COc1ccc(CNC(=O)CSCc2nc(-c3ccccc3C)oc2C)cc1	-1%	3%
Cc1ccc(-c2[nH]nc(N)c2N=Nc2cccc(Cl)c2C)cc1	-3%	?
CCCCOC(=O)/C(C#N)=C\c1ccc(-c2ccc(Cl)cc2)o1	2%	0%
CC(C)c1nn2c(=O)cc(COC(=O)c3cccs3)nc2s1	-3%	-10%
Cn1ncc2c(Nc3cccc(F)c3)ncnc21	0%	-8%
Cc1ccc(C2C3=C(CCCC3=O)Nc3[nH]c(=S)[nH]c(=O)c32)cc1 (stereo unspecified)	-20%	-26%
CCOc1ccc(C(=O)NCC(=O)OCC(=O)c2ccc3c(c2)-c2ccccc2C3)cc1	-13%	?
COc1cc(Nc2nc(SCC(=O)c3ccc(Cl)c(Cl)c3)nc3ccccc23)cc(OC)c1	1%	6.3µM*
COc1ccccc1[C@@H]1C(c2ccc(F)cc2)=NN(c2ccccc2)[C@H]1C(=O)N1CCOC1=O	-10%	?
Cc1ccc(CNC(=O)Cn2c(=O)cc(C(F)(F)F)c3c(C)nn(C)c32)cc1	-2%	-1%
Cc1cc(C(=O)Cn2nc(C(=O)O)c3ccccc3c2=O)c(C)n1-c1ccccc1	-9%	25µM*
Cc1ccc(-n2nnnc2CNC(=O)C(C)C)cc1C	4%	-12%
N#Cc1c(NC2CCCCC2)nc(-c2ccco2)c2c1CCCC2	16µM*	25µM*
CC1(C)Cc2c(C#N)c(NCCN3CCOCC3)nc(-c3ccco3)c2CO1	-8%	3%
COc1ccc(OC/C(O)=C(\C#N)c2nc3ccccc3[nH]2)cc1	-1%	25µM*
SMILES	Cruzain Triton	Cruzain noTriton
O=C(COC(=O)CCSc1ccccc1)Nc1ccc(F)cc1Cl	?	-12%
COc1ccc(NC(=O)c2cc(-c3ccc(F)cc3)no2)cc1OC	-9%	-4%
COc1ccccc1NS(=O)(=O)c1cccc(C(=O)N/N=C/c2c(C)nn(-c3ccccc3)c2N2CCCC2)c1	-4%	-13%
CCn1nc(C)c(CCN(C)C(=O)Nc2cccc(Cl)c2C)c1C	2%	2%
O=C(CN(c1cccc(C(F)(F)F)c1)S(=O)(=O)c1ccc(Cl)c([N+](=O)[O-])c1)NCc1ccccc1Cl	-6%	25µM*
CCCN(CCC)C(=O)c1nn(C)c2c1CSc1ccccc1-2	2%	3%
O=C1NC(=O)/C(=C/c2ccccc2Oc2ccc(Cl)cc2)S1	2%	20µM*
C[C@@H](C(=O)NCc1ccc(C(F)(F)F)nc1)[C@H]1C[C@]1(C)[C@H](NC(=O)OCc1ccccc1)c1ccccc1	-3%	?
Cc1ccc(S(=O)(=O)c2cc3c(=O)n4cc(C)ccc4nc3n(CC3CCCO3)c2=N)cc1 (stereo unspecified)	4%	16%
COc1ccccc1CCNC(=O)c1ccc2c(c1)c(C)c(C)n2Cc1ccc(Cl)cc1	3%	13µM*
Cc1nc(/N=C(\N)NC(=O)N2c3ccccc3Sc3ccccc32)nc2ccccc12	-4%	7.9µM*
CCC(C)NC(=O)Cn1c(=O)n(-c2ccc(Cl)c(Cl)c2)c(=O)c2c(C)c(C(=O)N(CC)CC)sc21 (stereo unspecified)	0%	-4%
c1ccc(Nc2ccccc2)cc1	-2%	0%
CCNC(=O)[C@H]1O[C@@H](n2cnc3c(N)nc(NCCc4ccc(CCC(=O)O)cc4)nc32)[C@H](O)[C@H]1O	2%	6%
CCOc1ccccc1C(=O)NCc1ccc2c(c1)OCO2	2%	-8%
CCCCN1CC(c2nc3ccccc3n2CCCCOc2cccc(C)c2C)CC1=O (stereo unspecified)	-2%	2%
COCCCNC(=O)C(Cc1ccccc1)NS(=O)(=O)c1ccc2c(c1)c(=O)n(C)c(=O)n2C (stereo unspecified)	1%	-8%
COc1ccc(-c2noc(CC(=O)Nc3cc(OC)ccc3OC)n2)cc1	-6%	4µM*
Cc1cccn2c(=O)c3cc(C(=O)NCC4CCCO4)c(=N)n(CCN4CCOCC4)c3nc12 (stereo unspecified)	-16%	-1%
COc1cc(C(CC(=O)NCc2ccccc2Cl)N2Cc3ccccc3C2=O)cc(OC)c1OC (stereo unspecified)	?	16µM*
COc1ccc(C)cc1NC(=O)NC(C)c1c(-n2cccc2)sc(C)c1C (stereo unspecified)	-5%	?
O=C(COC(=O)c1cc(-c2ccccc2)nc2ccccc12)Nc1ccc2c(c1)OCO2	-4%	?
COc1ccc(C2=C(C)C(N3CCC(C(=O)Nc4cc(C)ccc4C)CC3)=NS2(=O)=O)cc1	0%	21%
CCOC(=O)C1=NN(c2ccc(OC)cc2)C(c2ccccc2)CC1=O (stereo unspecified)	-11%	-9%
O=C(NCCNC(=O)c1ccco1)c1cccc(F)c1	0%	2%
SMILES	Cruzain Triton	Cruzain noTriton
Cc1ccc(-c2cn3c(n2)sc2cc(C(=O)NC4CCCCCC4)ccc23)c(C)c1	-1%	10µM*
CCSc1ncc(Cl)c(C(=O)N(Cc2ccccc2)c2ccc(OC)cc2)n1	-7%	-7%
COc1ccc(-c2csc3nc(C)n(-n4cccc4)c(=O)c23)cc1OC	-5%	8%
Cn1cc(C2=C(c3ccc(Cl)cc3Cl)C(=O)NC2=O)c2ccccc21	-7%	13%
Cc1cccc2c1-c1sc(C(=O)NCCc3ccc(Cl)cc3)cc1CO2	-5%	25µM*
COc1cc(/C=N/Nc2cccc(C)c2)ccc1OC(=O)c1cccs1	-3%	16µM*
O=C(COc1ccc([N+](=O)[O-])cc1)Nc1nc2c(s1)CCCC2	-1%	-16%
COc1ccc(C2=CC(c3ccc(OC)c(OC)c3)NC(=S)N2)cc1 (stereo unspecified)	4%	-2%
COc1ccc(-n2c(C)nn(C)c2=O)cc1	11%	-3%
COc1ccc(N2CCN(C(=O)Cc3c(C(=O)O)c(C)cn3C)CC2)cc1	0%	-13%
Cc1nn(-c2ccccc2)c(N2CCCC2)c1/C=N/NC(=S)Nc1cc(C(F)(F)F)ccc1Cl	-4%	10µM*
N#Cc1c(NC(=O)c2ccccc2)sc2c1CCCCC2	-10%	-1%

Screening results from PubChem BioAssay.
